Assay results published in the supplement of paper PMC8728848.
This excerpt belongs to a sample that is enriched for the strongest signals.

How the values were obtained:
Experiment in all cases: glycan array binding signal (z-score within array); higher = stronger binding
Settings in all cases: glycan notation: IUPAC condensed, linker removed
[1] = biological target: Neu5Ac(a2-6)GlcNAc(b1-4)GlcNAc
How it was run: (§1)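 Glycan array binding is given as a within-array Z-score, which can be read as non-binding when negative. The arrays, 3228 of them, came from the Consortium for Functional Glycomics database and were retained only where the protein sequence was available. Z-scores were averaged across arrays of the same protein sequence at different concentrations or buffers and across linkers.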

[2] = biological target: Neu5Ac(a2-8)Neu5Ac(a2-8)Neu5Ac(a2-8)Neu5Ac(a2-3)[GalNAc(b1-4)]Gal(b1-4)Glc
How it was run: as §1

[3] = biological target: Neu5Gc(a2-3)Gal(b1-4)GlcNAc
How it was run: as §1

[4] = biological target: Fuc(a1-2)Gal(b1-3)GalNAc(b1-4)[Neu5Ac(a2-3)]Gal(b1-4)Glc
How it was run: as §1

[5] = biological target: Fuc(a1-2)Gal(b1-4)[Fuc(a1-3)]GlcNAc
How it was run: as §1

[6] = biological target: Fuc(a1-2)Gal(b1-4)[Fuc(a1-3)]GlcNAc(b1-3)Gal(b1-4)[Fuc(a1-3)]GlcNAc
How it was run: as §1

[7] = biological target: Fuc(a1-3)[Gal3S(b1-4)]GlcNAc
How it was run: as §1

[8] = biological target: Fuc(a1-3)[Gal3S(b1-4)]GlcNAc6S
How it was run: as §1

[9] = biological target: Gal(a1-3)Gal(b1-3)GlcNAc
How it was run: as §1

[10] = biological target: Gal(a1-3)Gal(b1-4)[Fuc(a1-3)]GlcNAc
How it was run: as §1

[11] = biological target: Gal(a1-3)GalNAc
How it was run: as §1

[12] = biological target: Gal3S(b1-4)Glc
How it was run: as §1

[13] = biological target: Gal3S6S(b1-4)GlcNAc
How it was run: as §1

[14] = biological target: Gal4S6S(b1-4)GlcNAc
How it was run: as §1

[15] = biological target: GlcNAc3Prop(b1-4)GlcNAc
How it was run: as §1

[16] = biological target: Kdn(a2-3)Gal(b1-4)GlcNAc
How it was run: as §1

[17] = biological target: Man(a1-2)Man(a1-3)[Man(a1-2)Man(a1-6)]Man(a1-6)[Man(a1-2)Man(a1-2)Man(a1-3)]Man
How it was run: as §1

[18] = biological target: Neu5Ac(a2-3)Gal
How it was run: as §1

[19] = biological target: Neu5Ac(a2-3)Gal(b1-3)GalNAc(b1-4)[Neu5Ac(a2-3)]Gal(b1-4)Glc
How it was run: as §1

[20] = biological target: Neu5Ac(a2-3)Gal(b1-3)GlcNAc6S
How it was run: as §1

[21] = biological target: Neu5Ac(a2-3)Gal(b1-3)[Neu5Ac(a2-3)Gal(b1-4)]GlcNAc
How it was run: as §1

[22] = biological target: Neu5Ac(a2-3)Gal(b1-4)GlcNAc(b1-2)Man(a1-3)[GlcNAc(b1-2)Man(b1-4)GlcNAc(b1-2)Man(a1-6)]Man(b1-4)GlcNAc(b1-4)GlcNAc
How it was run: as §1

[23] = biological target: Neu5Ac(a2-3)Gal(b1-4)GlcNAc6S
How it was run: as §1

[24] = biological target: Neu5Ac(a2-3)Gal6S(b1-4)[Fuc(a1-3)]GlcNAc
How it was run: as §1

[25] = biological target: Neu5Ac(a2-3)[GalNAc(b1-4)]Gal(b1-4)GlcNAc
How it was run: as §1

[26] = biological target: Neu5Ac(a2-3)[Neu5Ac(a2-6)]GalNAc
How it was run: as §1

[27] = biological target: Neu5Ac(a2-6)Gal(b1-4)GlcNAc(b1-3)Gal(b1-4)[Fuc(a1-3)]GlcNAc(b1-3)Gal(b1-4)[Fuc(a1-3)]GlcNAc
How it was run: as §1

[28] = biological target: Neu5Ac(a2-6)GalNAc(b1-4)GlcNAc
How it was run: as §1

[29] = biological target: Neu5Ac9Ac(a2-6)Gal(b1-4)GlcNAc
How it was run: as §1

[30] = biological target: Fuc(a1-2)Gal(b1-4)GlcNAc
How it was run: as §1

[31] = biological target: Fuc(a1-2)[Gal(a1-4)]Gal(b1-4)GlcNAc
How it was run: as §1

[32] = biological target: Fuc(a1-3)[Gal(b1-4)]GlcNAc(b1-4)Gal(b1-4)[Fuc(a1-3)]GlcNAc
How it was run: as §1

[33] = biological target: Fuc(a1-4)GlcNAc
How it was run: as §1

[34] = biological target: Gal(b1-3)GlcNAc(b1-3)Gal(b1-4)GlcNAc
How it was run: as §1

[35] = biological target: Gal3S(b1-3)[Fuc(a1-4)]GlcNAc
How it was run: as §1

[36] = biological target: GlcNAc(a1-3)Gal(b1-4)GlcNAc
How it was run: as §1

[37] = biological target: GlcNAc(a1-6)Gal(b1-4)GlcNAc
How it was run: as §1

[38] = biological target: GlcNAc(b1-3)Gal
How it was run: as §1

[39] = biological target: GlcNAc(b1-3)Gal(b1-3)GalNAc
How it was run: as §1

[40] = biological target: GlcNAc(b1-3)Gal(b1-4)Glc
How it was run: as §1

[41] = biological target: GlcNAc(b1-3)[GlcNAc(b1-6)]Gal(b1-4)GlcNAc
How it was run: as §1

[42] = biological target: GlcNAc(b1-3)[GlcNAc(b1-6)]GlcNAc(b1-4)GlcNAc
How it was run: as §1

[43] = biological target: Man(a1-2)Man(a1-3)[Man(a1-6)]Man(a1-6)[Man(a1-2)Man(a1-3)]Man(b1-4)GlcNAc(b1-4)GlcNAc
How it was run: as §1

[44] = biological target: Neu5Ac(a2-3)Gal(b1-4)[Fuc(a1-3)]GlcNAc(b1-3)Gal(b1-4)GlcNAc
How it was run: as §1

[45] = biological target: Neu5Gc(a2-3)Gal(b1-3)[Fuc(a1-4)]GlcNAc
How it was run: as §1

[46] = biological target: Fuc(a1-2)[GalNAc(a1-3)]Gal(b1-4)[Fuc(a1-3)]GlcNAc
How it was run: as §1

[47] = biological target: Gal(b1-4)GlcNAc(b1-3)[Gal(b1-4)GlcNAc(b1-6)]GalNAc
How it was run: as §1

[48] = biological target: Gal3S6S(b1-4)GlcNAc6S
How it was run: as §1

[49] = biological target: Glc(a1-4)Glc
How it was run: as §1

[50] = biological target: GlcNAc(b1-4)Gal(b1-4)GlcNAc
How it was run: as §1

[51] = biological target: Man(a1-2)Man(a1-2)Man(a1-3)Man
How it was run: as §1

[52] = biological target: Man(a1-2)Man(a1-2)Man(a1-6)[Man(a1-3)]Man
How it was run: as §1

[53] = biological target: Man(a1-3)[Man(a1-6)]Man(b1-4)GlcNAc(b1-4)GlcNAc
How it was run: as §1

[54] = biological target: Neu5Ac(a2-8)Neu5Ac
How it was run: as §1

B1: PEB3 (Campylobacter jejuni), Q0PBL7 (protein)
chain: MKKIITLFGACALAFSMANADVNLYGPGGPHTALKDIANKYSEKTGVKVNVNFGPQATWFEKAKKDADILFGASDQSALAIASDFGKDFNVSKIKPLYFREAIILTQKGNPLKIKGLKDLANKKVRIVVPEGAGKSNTSGTGVWEDMIGRTQDIKTIQNFRNNIVAFVPNSGSARKLFAQDQADAWITWIDWSKSNPDIGTAVAIEKDLVVYRTFNVIAKEGASKETQDFIAYLSSKEAKEIFKKYGWRE
For B1, the “glycan array binding signal (z-score)” value [1] was -0.895, the “glycan array binding signal (z-score)” value [2] was -0.3 and the “glycan array binding signal (z-score)” value [3] was -0.701.

B2: MIC1 (Toxoplasma gondii), O00834 (protein)
chain: MGQALFLTVLLPVLFGVGPEAYGEASHSHSPASGRYIQQMLDQRCQEIAAELCQSGLRKMCVPSSRIVARNAVGITHQNTLQWRCFDTASLLESNQENNGVNCVDDCGHTIPCPGGVHRQNSNHATRHEILSKLVEEGVQRFCSPYQASANKYCNDKFPGTIARRSKGFGNNVEVAWRCYEKASLLYSVYAECASNCGTTWYCPGGRRGTSTELDKRHYTEEEGIRQAIGSVDSPCSEVEVCLPKDENPPLCLDESGQISRTGGGPPSQPPEMQQPADRSDERGGGKEQSPGGEAQPDHPTKGGNIDLPEKSTSPEKTPKTEIHGDSTKATLEEGQQLTLTFISTKLDVAVGSCHSLVANFLDGFLKFQTGSNSAFDVVEVEEPAGPAVLTIGLGHKGRLAVVLDYTRLNAALGSAAYVVEDSGCSSSEEVSFQGVGSGATLVVTTLGESPTAVSA
B2 was tested, and the “glycan array binding signal (z-score)” value [4] was -0.232, the “glycan array binding signal (z-score)” value [5] was -0.213 and the “glycan array binding signal (z-score)” value [6] was -0.138. The “glycan array binding signal (z-score)” value [7] was -0.041, the “glycan array binding signal (z-score)” value [8] was -0.233 and the “glycan array binding signal (z-score)” value [9] was -0.059. For the same binder, the “glycan array binding signal (z-score)” value [10] was -0.014, the “glycan array binding signal (z-score)” value [11] was -0.139 and the “glycan array binding signal (z-score)” value [12] was -0.149. For the same binder, the “glycan array binding signal (z-score)” value [13] was -0.228, the “glycan array binding signal (z-score)” value [14] was -0.218 and the “glycan array binding signal (z-score)” value [15] was -0.196. For the same binder, the “glycan array binding signal (z-score)” value [16] was -0.256, the “glycan array binding signal (z-score)” value [17] was -0.307 and the “glycan array binding signal (z-score)” value [18] was -0.068. For the same binder, the “glycan array binding signal (z-score)” value [19] was -0.19, the “glycan array binding signal (z-score)” value [20] was 0.131 and the “glycan array binding signal (z-score)” value [21] was 4.31. For the same binder, the “glycan array binding signal (z-score)” value [22] was 3.01, the “glycan array binding signal (z-score)” value [23] was 6.25 and the “glycan array binding signal (z-score)” value [24] was -0.178. For the same binder, the “glycan array binding signal (z-score)” value [25] was 5.43, the “glycan array binding signal (z-score)” value [26] was -0.313 and the “glycan array binding signal (z-score)” value [27] was -0.268. The “glycan array binding signal (z-score)” value [28] was -0.152, the “glycan array binding signal (z-score)” value [29] was -0.294 and the “glycan array binding signal (z-score)” value [3] was 9.71.

B3: F17fG (Escherichia coli), Q9RH91 (protein)
chain: MTNFYKVFLAVFILVCCNISHAAVSFIGSTENDVGPSQGSYSSTHAMDNLPFVYNTGHNIGYQNANVWRISGGFCVGLDGKVDLPVVGSLDGQSIYGLTEEVGLLIWMGDTNYSRGTAMSGNSWENVFSGWCVGNYVSTQGLSVHVRPVILKRNSSAQYSVQKTSIGSIRMRPYNGSSAGSVQTTVNFSLNPFTLNDTVTSCRLLTPSAVNVSLAAISAGQLPSSGDEVVAGTTSLKLQCDAGVTVWATLTDATTPSNRSDILTLTGASTATGVGLRIYKNTDSTPLKFGPDSPVKGNENQWQLSTGTETSPSVRLYVKYVNTGEGINPGTVNGISTFTFSYQ
B3 was tested, and the “glycan array binding signal (z-score)” value [4] was -0.197, the “glycan array binding signal (z-score)” value [30] was -0.322 and the “glycan array binding signal (z-score)” value [31] was -0.127. For the same binder, the “glycan array binding signal (z-score)” value [32] was -0.238, the “glycan array binding signal (z-score)” value [7] was -0.234 and the “glycan array binding signal (z-score)” value [33] was -0.38. The “glycan array binding signal (z-score)” value [34] was -0.3, the “glycan array binding signal (z-score)” value [35] was -0.253 and the “glycan array binding signal (z-score)” value [13] was 0.156. For the same binder, the “glycan array binding signal (z-score)” value [14] was 0.026, the “glycan array binding signal (z-score)” value [36] was -0.323 and the “glycan array binding signal (z-score)” value [37] was -0.364. The “glycan array binding signal (z-score)” value [38] was 5.09, the “glycan array binding signal (z-score)” value [39] was 5.89 and the “glycan array binding signal (z-score)” value [40] was 4.83. For the same binder, the “glycan array binding signal (z-score)” value [41] was 6.97, the “glycan array binding signal (z-score)” value [42] was 0.169 and the “glycan array binding signal (z-score)” value [43] was -0.263. The “glycan array binding signal (z-score)” value [44] was -0.23, the “glycan array binding signal (z-score)” value [45] was -0.305 and the “glycan array binding signal (z-score)” value [3] was -0.278.

B4: RS-IIL (Ralstonia solanacearum) (protein)
chain: AQQGVFTLPANTSFGVTAFANAANTQTIQVLVDNVVKATFTGSGTSDKLLGSQVLNSGSGAIKIQVSVNGKPSDLVSNQTILANKLNFAMVGSEDGTDNDYNDGIAVLNWPLG
For B4, the “glycan array binding signal (z-score)” value [4] was 0.021, the “glycan array binding signal (z-score)” value [46] was 0.302 and the “glycan array binding signal (z-score)” value [34] was -0.381. For the same binder, the “glycan array binding signal (z-score)” value [47] was -0.389, the “glycan array binding signal (z-score)” value [48] was -0.385 and the “glycan array binding signal (z-score)” value [49] was -0.266. The “glycan array binding signal (z-score)” value [50] was -0.389, the “glycan array binding signal (z-score)” value [51] was 4.58 and the “glycan array binding signal (z-score)” value [52] was 5.58. The “glycan array binding signal (z-score)” value [43] was 4.71, the “glycan array binding signal (z-score)” value [53] was 4.76 and the “glycan array binding signal (z-score)” value [44] was -0.268. The “glycan array binding signal (z-score)” value [54] was -0.388.
